Vaccinia Venus: vaccinia inhibition (Venus reporter); 0.46% of 330,000 active; AID 720580; Vaccinia virus Venus reporter expression, fluorescence; Potency, µM (top dose mostly 36.5 µM), inactives show at the highest dose activity change, negative = inhibition, hits mostly inhibitors; calls by dose curve; tested in A549 cells; further: potency means the concentration at half of the fitted maximal effect; nearly all actives have a fitted effect of over 30% in size
HCMV inh: blocks human cytomegalovirus replication | HFF cells, HCMV-luciferase reporter, 72 h; stronger effect = lower value | activity change, negative = inhibition, % at 57.5 µM | 4.5% of 410,000 active | AID 1259415; in the data active means activity change below about -60%; inconclusive means no clear call, values can overlap the other calls; inactive means above about -39%
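Steps: HFFs plated, 16 h 37C; compounds added; HCMV-luciferase added to MOI 1 PFU/cell; 72 h 37C; OneGlo reagent, 5 min room temperature; luminescence read, normalized to controls.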
FMDV inh: blocks foot and mouth disease virus | FMDV antiviral cell-based qHTS | Potency, µM (top dose mostly 57.9 µM), for the others: top-dose activity change, negative = inhibition, hits mostly inhibitors | 1.2% of 410,000 active | AID 1159524; calls by dose curve; tested in HEK293T cells; further: read-out not given here; potency means the concentration at half of the fitted maximal effect; nearly all actives have a fitted effect of over 45% in size
MARV entry inh: inhibitors of Marburg virus binding or cell entry | Potency, µM (series often up to 37.8 µM), without a hit: at the highest dose activity change, negative = inhibition, most hits filed as inhibitors | AID 540276 | Marburg virus pseudotyped entry inhibition, cell reporter | 1.8% of 300,000 active; calls by dose curve; tested in HEK293 cells; further: potency means the concentration at half of the fitted maximal effect
LASV entry inh: blocks Lassa virus binding to or entry into cells; Potency, µM (doses to about 37.9 µM), for inactives: at the highest dose activity change, negative = inhibition, actives largely listed as inhibitors; Lassa virus pseudotype entry inhibition, cell reporter; 1.2% of 300,000 active; calls by dose curve; tested in HEK293 cells; further: potency means the concentration at half of the fitted maximal effect; nearly all actives have a fitted effect of over 50% in size
VACV mCherry inh: vaccinia inhibition (mCherry reporter). Vaccinia virus mCherry reporter infection, fluorescence. Potency, µM (series often up to 36.5 µM), without a hit: top-dose activity change, negative = inhibition, actives largely listed as inhibitors. 0.63% of 310,000 active; calls by dose curve; tested in A549 cells; further: potency means the concentration at half of the fitted maximal effect; nearly all actives have a fitted effect of over 35% in size
An asterisk follows results filed as active; i = inactive; ? = inconclusive; · = not tested or not shown; [ ] = another dose, or the depositor's remark. Rows were chosen to be rich in hits. Some 6.5% of all compounds tested hit in one or more screens of this group. On the % scale 0 is the no-effect control and ±100 the full control effect.

SMILES | Vaccinia Venus | HCMV inh | FMDV inh | MARV entry inh | LASV entry inh | VACV mCherry inh
Cc1cc(C)c2c(=O)cc(C(=O)Nc3c(C)n(C)n(-c4ccccc4)c3=O)oc2c1 | 3% | 16 | -20% | -18%[46.1 µM] | 21%[46.1 µM] | 2%
Cc1c(C(=O)N(C)CC2CCCN(C)C2)cnn1-c1nccc(-c2ccco2)n1 (stereo not given) | -9% | · | 19% | · | · | -16%
COc1ccc(N(C(=O)c2ccccc2F)S(=O)(=O)c2ccc3c(c2)n(C)c(=O)n3C)cc1 | -2% | 5 | -8% | -9%[46.1 µM] | -16%[46.1 µM] | -5%
CCCCc1ccc(NC(=O)CSc2nc(=O)n3cc(C)ccc3n2)cc1 | -9% | -67* | -29% | -18%[46.1 µM] | 16% | -8%
COc1cc(OC)cc(-c2cc3c(Nc4ccc(OC)nc4)nccc3n2C)c1 | · | -31 | · | · | · | ·
Cc1ccc(NS(=O)(=O)c2cc([N+](=O)[O-])ccc2NNC(=S)Nc2cccc(Cl)c2)c(C)c1 | -1% | · | -8% | ? | ? | -11%
CC(=O)Nc1sc2c(c1CN1CCN(c3ccc(F)cc3)CC1)CCCC2 | -17% | 1 | ? | 10µM* | ? | -27%
Cc1ccc(/C=N/Nc2cccc(C(=O)O)c2)s1 | -10% | 119 | 3.5µM* | 1.1µM* | 1.6µM* | i
COc1ccc(S(=O)(=O)N2CCCCCC2)cc1C(=O)NCc1ccccc1Cl | -23% | -27 | 6% | -1% | ? | -5%
Cc1cc(C)nc(Sc2nc(Cl)nc(N(c3ccccc3)c3ccccc3)n2)n1 | -8% | 90 | 35µM* | ? | -9% | -18%
Cc1nn(-c2ccccc2)c(C)c1C(=O)OC(C)C(=O)NC1CCCCC1 (stereo not given) | -14% | -36 | ? | ? | 5µM* | i
O=C(NCCN1CCC(n2c(=O)[nH]c3ccccc32)CC1)c1ccc(C(F)(F)F)cc1C(F)(F)F | -13% | ? | 20µM* | · | · | -21%
Cc1ccc(S(=O)(=O)Nc2ccccc2F)cc1C(=O)NNC(=O)c1ccccc1O | 4% | -87* | 2% | -19%[46.1 µM] | ? | ?
O=c1oc(Cl)c(Cl)c2c1CCCC2 | · | · | · | -28% | · | ·
CSc1ccccc1NC(=S)NC1CCCC1 | · | -13 | 30% | · | · | ·
Cc1cc(C)c(S(=O)(=O)Oc2ccccc2[N+](=O)[O-])c(C)c1 | -27% | ? | -26% | ? | 3.2µM* | ?
CSc1ccccc1NC(=O)CN(C)CC(=O)c1[nH]c(C)c(C(C)=O)c1C | -2% | 29 | 35µM* | -1% | -26% | -17%
Cc1ccc(-n2nnnc2-c2cnc3ccc(Cl)cc3c2-c2ccccc2)cc1 | · | ? | -1% | ? | ? | ·
CC(=O)OCCC(C)CCC=C(C)C (stereo not given) | 0% | · | -13% | · | · | i
CCOC(=O)c1c[nH]c(=S)n(-c2ccccc2)c1=O | -8% | 19 | 11% | · | · | i
CC(C)(C)c1ccc(S(=O)(=O)N2CCN(C(=O)C3CCC3)CC2)cc1 | -13% | -20 | ? | 4.5µM* | ? | i
COc1cccc(N2CCN(C(=O)c3cccc(-n4c(C)nc5cccnc54)c3)CC2)c1 | -21% | 0 | 28µM* | · | -28%[46.1 µM] | -23%
CCN1C(C(=O)c2ccccc2)=C(OC(=O)c2ccccc2OC)c2ccccc2S1(=O)=O | ? | -73* | -26% | -24%[46.1 µM] | ? | ?
Cc1ccc(SCc2nc(N)nc(Nc3ccccc3C)n2)cc1C | -28% | -101* | 13% | · | · | -7%
COc1ccc(C(=O)Nc2cc(-c3cccc(C)c3)nn2-c2ccccc2)cc1 | -24% | 38 | 10% | · | 20%[46.1 µM] | -3%
SMILES | Vaccinia Venus | HCMV inh | FMDV inh | MARV entry inh | LASV entry inh | VACV mCherry inh
CC(C)C(=O)N1CCC[C@@H]1c1noc2ccccc12 | · | -15 | · | · | · | ·
CCCC1=Nc2cc(C(=O)NCCCOCC)ccc2Sc2ccccc21 | ? | -82* | -14% | 1.6µM* | -41% | -26%
COc1cccc(C(=O)N(c2ccc(C)cc2)C2C=CS(=O)(=O)C2)c1 (stereo not given) | · | -101* | -9% | · | · | ·
CC1=C(C(=O)NCc2ccccc2C)C2(CCCCCC2)OC1=O | -3% | ? | -2% | · | 14%[46.1 µM] | -16%
Cn1c(-c2ccc(C(C)(C)C)cc2)n[nH]c1=S | -25% | 39 | 29% | -21% | ? | ·
CN(C)c1ccc(CNCCC(Cc2ccccc2)c2ccco2)cc1 (stereo not given) | -11% | ? | -27% | 15µM* | ? | ?
COc1ccc(CNc2nc(S(=O)(=O)c3ccccc3)c(Cl)s2)cc1OC | -29% | -95* | 14µM* | ? | ? | ?
O=C1CN(C(=O)CSc2nc(-c3ccccc3)cs2)c2ccccc2N1 | -22% | -61* | ? | ? | ? | -28%
O=C(CCl)Nc1cccc(S(=O)(=O)N2CCCCCC2)c1 | ? | -97* | 25µM* | ? | 7.9µM* | ?
CCOC(=O)c1ccc(NC(=O)c2nc[nH]c2C(=O)N[C@@H](Cc2ccccc2)C(=O)OC(C)(C)C)cc1 | ? | 11 | ? | -1% | · | 13µM*
Cc1nn(C)cc1C(=O)Nc1c(C)nn(Cc2ccccc2Cl)c1C | -7% | -80* | -1% | ? | 0% | -21%
C[C@H](O)c1n(C)c(Cl)c[n+]1C | · | · | · | 9% | · | ·
COc1ccc(NC(=O)CSc2nc(-c3cccs3)cc(C(F)(F)F)n2)cc1OC | ? | -69* | ? | · | ? | ?
COc1ccc(S(=O)(=O)N2CCCCC2c2cc(C(=O)NCc3ccccc3)no2)cc1 (stereo not given) | -6% | -62* | 1% | · | · | i
Nc1nc(N)nc(-c2ccc(Cl)c(Cl)c2)n1 | ? | -5 | 25% | · | · | ?
CC1(C)CC(C(=O)N2CCOc3ccc(CN4CCC(Oc5cccnc5)CC4)cc3C2)CCO1 (stereo not given) | -17% | · | -10% | · | · | -1%
Clc1ccccc1-c1nn2c(-c3ccncc3)nnc2s1 | -26% | · | -7% | 7.3µM* | ? | -21%
Cc1cccnc1-c1cccc2c1OC(CNC(=O)C(=O)c1ccccc1)C2 (stereo not given) | -13% | · | -10% | · | · | -14%
Cc1ccc(-c2onc(C)c2C)cc1S(=O)(=O)N1c2ccccc2CC1C (stereo not given) | -30% | -39 | ? | · | -21%[46.1 µM] | ?
Cn1nc(CC(=O)NC2CCCCCC2)c2ccccc2c1=O | -22% | -72* | ? | · | · | i
Cc1cc(NC(=O)COC(=O)c2nccnc2N)n(-c2ccccc2)n1 | 9% | -24 | -19% | 11%[46.1 µM] | 13% | -15%
CC(C)NC(=O)N1CCC(c2nc3ccccc3s2)CC1 | · | 41 | -5% | · | · | ·
CCc1ccc2c(c1)NC(=O)C2(C)Cc1cccc(F)c1 (stereo not given) | -10% | ? | -2% | · | · | 10%
Cn1cnc2c(NCc3ccccc3)nc(Cl)nc21 | -16% | · | · | · | · | -8%
CN[C@H]1CCc2cc(OC)c(OC)c(OC)c2-c2ccc(N[C@@H]3CCCCNC3=O)c(=O)cc21 | · | · | -3% | · | · | ·
SMILES | Vaccinia Venus | HCMV inh | FMDV inh | MARV entry inh | LASV entry inh | VACV mCherry inh
O=C(NCc1cccc(Cl)c1)O[C@H]1CC[C@@]23CCCN2C(=O)CCC[C@H]3[C@H]1Cc1ccccc1 | · | 0 | · | · | · | ·
CCc1c(C)nc2ncnn2c1N1CCC(C(=O)N2CCN(c3ccc(F)cc3)CC2)CC1 | · | -88* | ? | -14% | 4% | ·
CSCCC(NS(=O)(=O)c1ccc(C)c(C(=O)O)c1)C(=O)O (stereo not given) | -8% | -64* | 0% | 0%[46.1 µM] | -4%[46.1 µM] | 0%
CCN(CC)c1ccc(C=Nc2cccc(S(=O)(=O)N3CCOCC3)c2)c(O)c1 | -17% | 6 | 6% | 9% | 13% | -19%
COc1ccc(NC(=O)C(c2ccc(C)cc2)N(C)C(=O)/C=C\c2ccc3c(c2)OCO3)cc1 (stereo not given) | -12% | -7 | 3% | ? | ? | -12%
Nc1ncncc1-c1ccc2ccccc2c1 | -14% | -75* | -18% | · | · | i
O=S(=O)(c1ccccc1F)N1CCN(CCc2ccccc2)CC1 | -24% | -72* | ? | ? | -13% | -8%

Assay outcomes deposited in PubChem BioAssay by National Center for Advancing Translational Sciences (NCATS).
